Bioassay records as filed in PubChem BioAssay.
The entries come from a sample that favours hits as a whole.
KDM5B inh – KDM5B demethylase inhibition; Q9UGL1; KDM5B demethylase, FDH-coupled NADH fluorescence (FDH is formaldehyde dehydrogenase); Potency, µM (titrated, usually from 57.7 µM), actives largely listed as inhibitors; 220,000 compounds, 2.6% hits; AID 1347165; active means well fitted inhibition curve with a large enough effect; further: nearly all actives have a fitted effect of over 70% in size
Target sequence (Q9UGL1 whole entry, looked up): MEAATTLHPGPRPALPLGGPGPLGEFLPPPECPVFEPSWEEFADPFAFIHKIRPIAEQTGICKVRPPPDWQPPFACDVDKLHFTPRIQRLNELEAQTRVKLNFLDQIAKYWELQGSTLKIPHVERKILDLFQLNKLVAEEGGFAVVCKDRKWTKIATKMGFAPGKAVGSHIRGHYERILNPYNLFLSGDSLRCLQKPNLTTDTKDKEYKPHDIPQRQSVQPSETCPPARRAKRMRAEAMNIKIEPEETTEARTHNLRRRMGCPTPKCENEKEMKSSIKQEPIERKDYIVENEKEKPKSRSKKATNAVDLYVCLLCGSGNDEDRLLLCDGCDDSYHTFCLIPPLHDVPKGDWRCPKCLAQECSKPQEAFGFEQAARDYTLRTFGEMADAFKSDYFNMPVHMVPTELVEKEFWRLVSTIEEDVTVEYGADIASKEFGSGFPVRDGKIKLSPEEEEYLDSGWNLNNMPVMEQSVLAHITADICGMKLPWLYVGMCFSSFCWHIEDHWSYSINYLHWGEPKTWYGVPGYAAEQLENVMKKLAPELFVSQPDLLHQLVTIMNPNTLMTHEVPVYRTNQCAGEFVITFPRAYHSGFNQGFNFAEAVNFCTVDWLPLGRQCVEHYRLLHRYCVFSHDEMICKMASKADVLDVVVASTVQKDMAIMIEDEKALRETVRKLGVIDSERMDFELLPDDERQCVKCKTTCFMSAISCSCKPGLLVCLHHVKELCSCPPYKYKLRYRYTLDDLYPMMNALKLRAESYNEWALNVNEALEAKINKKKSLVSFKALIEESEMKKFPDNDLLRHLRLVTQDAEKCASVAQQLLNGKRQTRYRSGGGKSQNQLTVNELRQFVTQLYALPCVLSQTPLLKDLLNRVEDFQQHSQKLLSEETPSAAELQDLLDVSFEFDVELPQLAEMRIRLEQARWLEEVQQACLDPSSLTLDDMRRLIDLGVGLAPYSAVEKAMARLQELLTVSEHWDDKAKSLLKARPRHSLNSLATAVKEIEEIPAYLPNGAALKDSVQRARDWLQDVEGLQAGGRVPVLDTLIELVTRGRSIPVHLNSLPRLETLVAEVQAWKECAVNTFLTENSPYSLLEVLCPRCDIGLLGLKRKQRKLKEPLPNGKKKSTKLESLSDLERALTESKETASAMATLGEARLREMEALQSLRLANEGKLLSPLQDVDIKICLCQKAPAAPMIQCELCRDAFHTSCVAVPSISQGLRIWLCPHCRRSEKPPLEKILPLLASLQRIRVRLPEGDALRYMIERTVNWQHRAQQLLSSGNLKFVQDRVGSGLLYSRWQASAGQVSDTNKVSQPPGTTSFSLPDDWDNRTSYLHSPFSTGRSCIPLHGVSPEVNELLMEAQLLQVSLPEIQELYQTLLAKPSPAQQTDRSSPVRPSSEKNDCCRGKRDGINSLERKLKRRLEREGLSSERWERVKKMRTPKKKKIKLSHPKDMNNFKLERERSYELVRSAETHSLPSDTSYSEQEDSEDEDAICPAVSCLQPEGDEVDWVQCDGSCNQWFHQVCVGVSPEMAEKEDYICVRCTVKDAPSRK
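Compound dilutions met 200 nM (final) KDM5BΔAP for 10 min at room temperature before substrate addition. The substrate mix held 12.5 µM H3K4me3 with cofactors 25 µM α-ketoglutarate and 50 µM Fe²⁺. NADH signal gain over 30 min defined activity.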
Numbers stand for hits; - = inactive; ! = a repeat was not active.

SMILES | KDM5B inh
COc1cc(F)ccc1-c1nc(-c2c(C)noc2C)cc2[nH]c(C)cc12 | 35µM
CC(C)Cc1nnc(NC(=O)c2cc(=O)c3cc(Cl)cc(Cl)c3o2)s1 | -
Cc1cccc(Cc2c(C)nc(N3CCN(Cc4ccccc4)CC3)[nH]c2=O)c1 | -
O=C(NC1CCCCC1)C1CCCN(c2cnn(Cc3ccccc3)c(=O)c2)C1 (stereo not given) | -
COc1ccccc1-c1ccc(C(=O)N2C[C@@H](N(C)C)[C@H](C(C)C)C2)cc1 | 28µM
Cn1nccc1C(=O)N1CC(=O)N(C2CCCCC2)CC(OCc2ccccc2)C1 (stereo not given) | -
C[C@]1(CO)[C@H]2Cc3sc(NC(=O)c4ccc(F)cc4)nc3[C@@H](CC(=O)NCc3cccnc3)[C@]2(C)CC[C@H]1O | -
Cc1ccc(-n2nc(-c3c(C)nc4scc(CC(=O)Nc5ccc(F)cc5)n4c3=O)cc2C)cc1 | 28.2µM
Clc1ccccc1CSc1nc(CN2CCOCC2)nc2ccccc12 | -
CC(C(=O)N(C)CC(=O)Nc1ccccc1C(F)(F)F)N1CCN(c2ccccc2Cl)CC1 (stereo not given) | -
Cc1ccc(Cl)cc1NC(=O)N(C)Cc1nc(-c2ccccc2C)oc1C | -
O=C(Nc1ccc(OC(F)(F)F)cc1)C(Cc1ccccc1)C(=O)Nc1ccc(OC(F)(F)F)cc1 | -
Cc1ccc(CNC(=O)/C=C/c2ccccc2)o1 | -
O=C(NCCN1CCOCC1)c1ccc(Cl)c(S(=O)(=O)N2CCCCC2)c1 | -
COCCNC(=O)C1CN(Cc2ccccc2)C(=O)N1 (stereo not given) | -
CSCCC(NC(=O)c1ccccc1Br)C(=O)Nc1ccc(F)cc1F (stereo not given) | -
O=C(CCNC(=O)c1ccsc1)Nc1ccc(N2CCCC2)nc1 | -
CCOc1ccccc1CNC(=O)c1ccc(CS(=O)c2ccc(OC)cc2)o1 (stereo not given) | -
CCNC(=O)Cn1nc(C2CC2)c2c(C(=O)OC)cc(C3CC3)nc21 | -
N#C/C(=C/c1ccco1)C(=O)NC1CC1 | -
COc1ccc(C(CC(=O)O)NC(=O)c2ccc(C(C)(C)C)cc2)cc1 (stereo not given) | -
COc1cccc(NC(=O)[C@@H]2C[C@H](c3ccc(F)cc3)N([S+](=O)([O-])C3CC3)C2)c1 | -
CCCC(C(=O)NCc1ccc(OC)cc1)c1ccccc1 (stereo not given) | -
CC(c1ccccc1)N(C)C(=O)c1cccc(CS(C)(=O)=O)c1 (stereo not given) | -
O=C(Cn1nnc(-c2cccc(F)c2)n1)N(Cc1cccs1)c1ccc2c(c1)OCCO2 | -
SMILES | KDM5B inh
COc1ccc(NC(=O)c2nc3ccccc3nc2OC)cc1OC | -
Cc1noc(C)c1CC(=O)N1CCCC(c2noc(COc3ccccc3)n2)C1 (stereo not given) | -
Cc1ccc(OCc2nn3c(=O)c4ccccc4nc3s2)cc1 | -
COCCNC(=O)c1cccc2c1-c1ccccc1C2=O | -
Cc1cccc(C(=O)NC(CC(=O)O)c2ccc(C(C)(C)C)cc2)c1 (stereo not given) | -
COc1ccc(NC(=O)CC#N)c(C)c1 | -
Cc1cccc(CS(=O)(=O)Cc2ccc(C#N)cc2)c1 | -
O=C(/C=C/c1cccc(Cl)c1)NC1CCCC1 | -
Cc1c(C(=O)O)sc2ncnc(NCC3(O)CCCCC3)c12 | 20µM
COc1ccccc1-c1nc(-c2c(C)noc2C)cc2[nH]c(C)cc12 | -
COc1ncccc1-c1nc(-c2c(C)noc2C)cc2c1cc(C)n2CCN(C)C | -
COCc1nc(C2CCCN(C(=O)Cc3cccc(F)c3)C2)no1 (stereo not given) | -
COc1ccc(C(=O)N[C@@H]2CCC[C@@H]2C(=O)NCCCN2CCOCC2)cc1 | -
CC(C)(C)c1[nH]c2c(F)cccc2c1C=O | -
COCCc1nc(CNC(=O)C(c2cccc(F)c2)N(C)C)no1 (stereo not given) | 22µM
COc1cccc(OC)c1C(=O)Nc1c(NC2CCCC2)c2ccccc2oc1=O | -
COc1ccc(-c2cc(N3CCCC(NC(=O)c4cc(F)ccc4F)C3)n[nH]2)cc1 (stereo not given) | -
Cn1ccnc1-c1ccc(N2CCC(C(O)Cc3ccccc3)CC2)nn1 (stereo not given) | 28µM
Cc1cc(NC(=O)Cc2cccc(C(F)(F)F)c2)ccc1N1CCN(C)CC1 | -
O=C(NCc1cccs1)c1nc(-c2cccnc2)c2ccccn12 | -
CCOC(=O)CCn1nc(C)c2c(C)n(-c3ccccc3)nc2c1=O | -
COc1ccc(-c2csc3ncnc(Nc4cc(Cl)ccc4OC)c23)cc1 | -
CC(C)(C)C(=N)N | -
O=C1CCCC2=C1C(c1ccsc1)CC(=O)N2c1ccc(C(F)(F)F)cc1 (stereo not given) | -
N#CCCN(C(=O)CSc1nnnn1-c1ccc(O)cc1)c1cccc(Cl)c1 | -
SMILES | KDM5B inh
COc1ccccc1-c1cc(C(=O)NCCc2ccc(Cl)cc2)nn2cccc12 | -
NCCC(=O)Nc1cc(F)ccc1F | -
Cc1ccc(-c2cc(C(=O)NCCc3ccccc3)c3ccccc3n2)cc1 | -
O=C(NCC1CCCO1)c1noc(-c2ccc[nH]c2=O)n1 (stereo not given) | 28.2µM
CCOC(=O)c1ccc(NC(=O)N2CCN(Cc3nc(-c4ccccc4)oc3C)CC2)cc1 | -
Cc1cccc(C(=O)Nc2ccc(NC(=O)c3ccco3)cc2O)c1 | -
CCc1ccc(CNC(=O)c2c(C)oc3nc(C)nc(N4CCCC4)c23)cc1 | -
Fc1ccc(OCc2nnc(-c3ccc(Br)cc3)o2)cc1 | -
CC(C)c1ccc(-c2nc(-c3cccnn3)no2)c(=O)[nH]1 | 22µM
CCOc1ccc(C(=O)N2CCC(Cc3nc(-c4ccc(F)cc4)no3)CC2)cc1OCC | -
COCc1ccc2c(c1)c(OC(C)(C)C(=O)NCC[S+](C)(=O)[O-])nn2Cc1ccccc1 | 28.2µM
CN(C)c1cccc(C(=O)N2CCn3nc(Cc4ccccc4)cc3C2)c1 | -
Cc1noc(C)c1CC(=O)N1CCCn2cc(-c3ccccc3)nc21 | -
CC(C)(C)NC(=O)COC(=O)c1cc(=O)c2ccccc2o1 | -
O=C1Nc2ccc(-c3ccc4c(c3)OCO4)cc2C(=O)N2CCN(C(=O)c3cccs3)C[C@@H]12 | 28µM
COC1CCN(C(=O)Cn2c3c(c(=O)n2Cc2ccccc2)CCN(Cc2ccccc2)C3)CC1 | -
O=C(NCCc1cnc[nH]1)c1cc(-c2ccccc2F)cc2c1OCCN2Cc1cccnc1 | 22µM
OCc1cccc(Nc2ncnc3ccccc23)c1 | -
O=C(c1c(F)cccc1F)N(Cc1cccc2[nH]ccc12)C1CC1 | -
COc1ccc(-c2cc3c(=O)n(CCNC(=O)c4cccc(OC)c4OC)ccn3n2)cc1 | 25µM
COc1ccccc1-c1c(C)oc2cc(OCC#N)ccc2c1=O | -
CCOC(=O)N1CCN(C(=O)CN(c2cc(Cl)cc(Cl)c2)S(C)(=O)=O)CC1 | -
O=C(NCc1cccs1)C1CCN(c2nc3ncccc3o2)CC1 | 32µM
CCN(CC)C(=O)c1cccc(NC(=O)c2cc(=O)c3cc(C)ccc3o2)c1 | -
O=c1c2nc(-c3ccccc3)ccc2ncn1-c1ccccc1 | 40µM
SMILES | KDM5B inh
Cc1ccccc1CN1C(=O)C(O)(CC(=O)c2cccnc2)c2ccccc21 (stereo not given) | -
COc1ccc(-c2cc(-c3ccc(OC)cc3)on2)cc1 | -
Cc1cc(F)ccc1S(=O)(=O)Nc1ccc(N2CCCC2)c(F)c1 | -
Cc1ccccc1NC(=O)CSc1nccc(-c2ccc(OC(F)F)cc2)n1 | -
CCCNC(=O)Nc1cc(S(=O)(=O)N2CCOCC2)ccc1NCC1CCCO1 (stereo not given) | -
O=C(CCc1cc2n(n1)CCCNC2)N1CCCC(c2nnc3ccccn23)C1 (stereo not given) | 11.2µM
CNc1ncc(C(=O)N2CCCC3(CCC(=O)N(CCOC)C3)C2)cn1 (stereo not given) | 28µM
